Source: PubChem BioAssay AID2314 (National Center for Advancing Translational Sciences (NCATS), 2010)
The campaign covered roughly 300,000 compounds. About 37,000 (12%) were called active. This is one part of a sample in which actives are shown more often than they occur. Values without a mark were called inactive. Rule as the data show it: active = max response mostly above about 13% (no sharp cut-off); inactive = mostly below about 14%.

assay: Cycloheximide Counterscreen for Small Molecule Inhibitors of Shiga Toxin; conditions: cell reporter, cycloheximide protein synthesis inhibition counterscreen; stronger effect = higher value; also: read at 38.3 µM for the half of the compounds with a filed dose; 0% is about no effect

Row | Structure (SMILES) | max response
1 | CC(C)Cn1c(N)c(C(=O)COC(=O)CN2C(=O)C3CC=CCC3C2=O)c(=O)n(C)c1=O (stereo unspecified) | 1.25%
2 | CCc1ccc2c(c1)C1(NN=C(c3ccccc3)S1)C(=O)N2 (stereo unspecified) | 69.8% (active)
3 | O=C(Nc1cc(-c2nc3ncccc3o2)ccc1Cl)c1ccco1 | 7.89%
4 | CCN1C(=S)N[C@@H](c2cccc(C(F)(F)F)c2)C(C(=O)OC)=C1C | -8.93%
5 | Cc1cccnc1NC(=O)CSc1nnc(COc2ccc(C(C)C)cc2)n1C | -8.69%
6 | Cc1ccc(OCCCC(=O)N2CCOCC2)c(C)c1 | 51.4% (active)
7 | Oc1ccc(C2Nc3cccc4cccc(c34)N2)cc1 | -1.27%
8 | O=C(NCc1ccco1)C1CCCN1S(=O)(=O)c1ccccc1C(F)(F)F (stereo unspecified) | -2.95%
9 | COc1ccc2oc(=O)cc(CN3CCOCC3)c2c1 | -3.2%
10 | C=CCCC(=O)Nc1nc(C)c(-c2csc(Nc3ccc(Cl)cc3)n2)s1 | -1.48%
11 | O=C(COc1ccc(Cl)cc1Cl)N/N=C/c1ccccn1 | 13.4%
12 | CCN1CC(CN(C)Cc2nc(-c3ccc(Cl)cc3)no2)CC1=O (stereo unspecified) | 6.16%
13 | COc1ccc(CCNC(=O)C(=O)NCC2OCCN2S(=O)(=O)c2ccc(F)cc2)cc1OC (stereo unspecified) | 1.66%
14 | CC(=O)c1cccc(S(=O)(=O)N2CCC(n3nnc4cc(F)ccc43)CC2)c1 | -0.975%
15 | O=C(CSc1nc(O)c(Cc2ccccc2)c(=O)[nH]1)Nc1nc2c(s1)CCCC2 | 28% (active)
16 | CC(C)c1nc2ccc(C(=O)O)cc2[nH]1 | 7.51%
17 | O=C(CNc1cccc(S(=O)(=O)N2CCCCC2)c1)Nc1ccccc1F | -2.83%
18 | C=CCC1CCC(=O)N2CCCC12 (stereo unspecified) | -5.3%
19 | O=C(CN1C(=O)/C(=C\c2ccccc2F)SC1=S)Nc1nc2ccccc2s1 | 47.4% (active)
20 | COc1cc(/C=C2/C(=O)ON=C2C)ccc1OCc1ccccc1F | 76% (active)
21 | CCOc1ccc(N2CC(C(=O)NCc3ccccn3)CC2=O)cc1 (stereo unspecified) | -11.6%
22 | CCNC(=S)Nc1cccc(Cl)c1C | -2.36%
23 | O=C(N/C(=C\c1ccc(O)cc1)C(=O)N1CCCCC1)c1ccccc1 | -0.421%
24 | NC(=O)c1ccc(Nc2ccc3nonc3c2[N+](=O)[O-])cc1 | 6%
25 | CCOC(=O)c1c(NC(=O)/C=C/c2ccco2)sc(C)c1C | -2.54%
26 | NC(=O)C1CCN(C(=O)COc2cccc3cccnc23)CC1 | -4.62%
